Shown are actives, neighbours in structure and some others; about 2.4% of the full set was active somewhere.
SENP8 block-1 – inhibitors of human SENP8 protease; AID 2540; actives 1.2% (n = 330,000); purified SENP8, Z-RLRGG-aminoluciferin cleavage, luminescence; inhibition, % at 10 µM; in the data active = inhibition above about 50%
Target sequence (Q96LD8 whole entry, looked up): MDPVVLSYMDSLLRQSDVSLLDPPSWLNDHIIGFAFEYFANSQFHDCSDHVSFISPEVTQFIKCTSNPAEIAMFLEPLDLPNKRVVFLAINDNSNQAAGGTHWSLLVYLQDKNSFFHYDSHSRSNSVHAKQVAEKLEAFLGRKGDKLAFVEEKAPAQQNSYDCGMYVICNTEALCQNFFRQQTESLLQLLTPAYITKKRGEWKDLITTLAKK
SENP7 block – blocks the human protease SENP7; recombinant SENP7, Z-RLRGG-aminoluciferin luminescence, 40 min; inhibition, % at 5 µM; actives 1.5% (n = 330,000); AID 434973;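 active = inhibition above about 50% at the single test dose, limit read from the data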;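 note: plate controls were DMSO with enzyme for no effect and no enzyme buffer wells for full effect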
Platelet DG rel – platelet dense granule release activity. human platelet-rich plasma, SFLLRN dense granule ATP release, luminescence. inhibition, %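 (compounds screened at 7.5 µM in platelet-rich plasma)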. actives 0.22% (n = 300,000);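 active = mean replicate score, as percent of positive control, at or above 50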
SENP6 block – SENP6 protease inhibition | Recombinant SENP6 catalytic domain, aminoluciferin luminescence | inhibition, % at 10 µM | actives 1.8% (n = 330,000) | AID 2599;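 active = inhibition above about 50% at the single tested dose, limit read from the data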;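 note: plate controls were DMSO wells with enzyme for no effect and DMSO wells lacking enzyme for full effect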
SENP8 block-2 – SENP8 (human) protease inhibition | recombinant SENP8, Nedd8 substrate fluorescence | Q96LD8 | actives 0.64% (n = 360,000) | inhibition, % at 20 µM; in the data active = inhibition mostly above about 40%, no sharp cut-off; inactive = mostly below about 27%
SENP8 confirm – confirmation of human SENP8 protease inhibitors. actives 40% (n = 6,200). inhibition, % at 12.5 µM. shares compounds with SENP7 block. Recombinant SENP8, Z-RLRGG-aminoluciferin luminescence, 60 min;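 active = mean inhibition across replicates above about 50%, limit read from the data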
SENP6 conf – human SENP6 inhibition, confirmed; shares compounds with SENP7 block; AID 488915; recombinant SENP6, Z-RLRGG-aminoluciferin luminescence; inhibition, % at 12.5 µM; actives 58% (n = 6,200)
SENP7 conf – confirmation of human SENP7 protease inhibitors; recombinant SENP7, Z-RLRGG-aminoluciferin luminescence, 40 min; inhibition, % at 12.5 µM; actives 69% (n = 6,200); shares compounds with SENP7 block
Casp3 select – selectivity test for SENP inhibitors: human caspase-3 inhibition; inhibition, % at 12.5 µM; shares compounds with SENP7 block; purified caspase-3, Z-DEVD-aminoluciferin luminescence, 60 min; AID 488918; actives 60% (n = 6,200);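 active = mean inhibition above about 50%, limit read from the data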;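 note: plate controls were enzyme with DMSO for no effect and wells without caspase-3 for full effect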
Target sequence (P42574 28-227 limits assumed): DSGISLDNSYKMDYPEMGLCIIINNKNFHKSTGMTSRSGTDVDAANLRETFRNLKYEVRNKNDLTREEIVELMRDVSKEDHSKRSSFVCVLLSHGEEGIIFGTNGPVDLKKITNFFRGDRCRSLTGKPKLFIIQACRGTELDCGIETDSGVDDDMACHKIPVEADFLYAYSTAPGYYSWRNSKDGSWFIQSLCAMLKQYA
SENP luc ctr – interferes with luciferase luminescence in SENP counter-screen; shares compounds with SENP7 block; Pre-incubated SENP8/Z-RLRGG-aminoluciferin, luciferase luminescence interference; actives 39% (n = 6,200); inhibition, % at 12.5 µM;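 active = mean inhibition above about 50% when retested at one dose, limit read from the data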;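 note: plate controls were DMSO wells with completed reaction for no effect and substrate without enzyme for full effect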
* hit, by the source's call; i = inactive; . = no result shown.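 Rule for the calls, unless noted: active = mean inhibition above about 50% in the one-dose retest (limit read from the data); inactive = the rest.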

SMILES	SENP8 block-1	SENP7 block	Platelet DG rel	SENP6 block	SENP8 block-2	SENP8 confirm	SENP6 conf	SENP7 conf	Casp3 select	SENP luc ctr
CSC(=S)N/N=C(\C)c1ccccc1	10	-2	-4	14	-6	.	.	.	.	.
CN(Cc1ccccc1)C(=O)c1ccc(NC(=O)Cc2cccc(NC(=O)C3CCCN(C(=O)C4CCCC4)C3)c2)cc1 (stereo not given)	-3	-1	.	-10	9	.	.	.	.	.
NC(=O)N/N=C/c1sc(=O)n(-c2ccccc2)c1Cl	1	-5	3	-14	7	.	.	.	.	.
COc1ccc(C(=O)Nc2ccc3c(c2)OCCO3)cc1Br	56*	61*	-5	72*	11	8	5	80*	54*	-1
CCOc1ccccc1NC(=O)Nc1cccc(NC(C)=O)c1	-4	-4	3	-12	25	.	.	.	.	.
O=C(Nc1ccc(C(=O)N2CCOCC2)cc1)Nc1cccc(Cl)c1	40	57*	6	69*	-3	60*	58*	85*	61*	63*
CCCOc1cccc(C(=O)Nc2ccc3c(c2)OCCO3)c1	53*	66*	3	77*	24	69*	67*	86*	59*	55*
Cc1csc(NC(=O)CSc2nnc(NC(=O)NC(C)(C)C)s2)n1	-2	-10	-3	-14	5	.	.	.	.	.
CCOC(=O)c1sc(NC(=O)c2ccc(CC)s2)nc1C	-1	67*	-1	-4	-153	4	7	15	14	5
N#Cc1c(N2CCCC2)nc(N)c2c(N)nc(N3CCCC3)cc12	97*	97*	-4	97*	-414	98*	98*	97*	97*	11
COc1ccc(NC(=O)/C=C/c2ccc3c(c2)OCO3)cc1	45	79*	3	67*	4	29	34	77*	67*	72*
Cc1ccc(NC(=O)C(=O)c2ccc(C)cc2)cc1	54*	62*	-3	65*	9	59*	59*	87*	60*	35
Cc1ccsc1C(=O)OCc1cc(=O)n2ccsc2n1	48	57*	.	53*	-63	27	50	82*	81*	11
COc1ccc2cc3cc(C(=O)N4CCCC(C)C4)oc3nc2c1 (stereo not given)	59*	83*	5	80*	-393	22	16	20	28	2
O=[N+]([O-])c1ccc(O)c(C2=NNC(c3ccccc3F)C2)c1 (stereo not given)	85*	39	2	-16	22	-4	86*	97*	38	50*
c1ccc(CSc2nc3ccccc3[nH]2)cc1	69*	77*	6	-13	17	62*	72*	94*	80*	24
CCC(=O)Nc1ccc(-c2nnc(-c3ccccc3)o2)cc1	38	75*	1	72*	i	20	17	10	40	4
Cc1ccc(NC(=O)CSCC(=O)N2CCN(Cc3ccc4c(c3)OCO4)CC2)cc1	3	-6	17	-7	-3	.	.	.	.	.
COCCNC(=O)C1CCCN(C(=O)c2nc(C)oc2C)CC1 (stereo not given)	.	.	.	.	19	.	.	.	.	.
Nc1c(C(=O)NCc2ccc3c(c2)OCO3)c2nc3ccccc3nc2n1CCCN1CCOCC1	91*	4	3	92*	-277	10	8	-3	3	-5
CCSC1=N/C(=C\c2ccc(-c3ccccc3[N+](=O)[O-])o2)C(=O)S1	13	28	16	50*	6	5	4	4	6	3
Cc1ccc(NS(=O)(=O)c2c(C(=O)N3CCCCCC3)c(C)n(C)c2C)c(Cl)c1	2	6	-1	-11	6	.	.	.	.	.
CCN1CCN(C(=O)c2ccc(N3CC4CC(C3)c3cccc(=O)n3C4)c([N+](=O)[O-])c2)CC1 (stereo not given)	10	-4	0	3	22	.	.	.	.	.
CCOc1cc(/C=C2\CCCC(C(=O)C(F)(F)F)=C2O)ccc1O	0	3	-14	17	3	.	.	.	.	.
CN(CCc1ccccc1)C1CCCN(S(=O)(=O)CC(F)(F)F)C1 (stereo not given)	-2	-7	2	-2	2	.	.	.	.	.
SMILES	SENP8 block-1	SENP7 block	Platelet DG rel	SENP6 block	SENP8 block-2	SENP8 confirm	SENP6 conf	SENP7 conf	Casp3 select	SENP luc ctr
CCOc1ncccc1C(=O)OCC(=O)Nc1cc(C(C)(C)C)ccc1OC	-3	6	.	5	3	.	.	.	.	.
Cc1[nH]n(C(N)=S)c(=O)c1N=Nc1cccc(Cl)c1	89*	72*	5	91*	20	23	40	20	32	11
O=C(Nc1nc2ccccc2s1)c1ccc([N+](=O)[O-])o1	50*	60*	7	76*	6	-28	-20	-6	-6	-6
O=C1C=C(NCc2ccc(Cl)cc2)CCC1	3	11	-9	6	13	.	.	.	.	.
O=C(CCCCCNC(=O)N1CCn2c1nc1ccccc12)N[C@H](Cc1ccccc1)C(=O)O	13	0	2	-3	26	.	.	.	.	.
CC(=O)Nc1cc2c(cc1[N+](=O)[O-])-c1ccccc1C2=NO	.	.	.	.	17	.	.	.	.	.
N#C/C(=C(/O)c1ccco1)c1nc2ccccc2s1	81*	57*	5	90*	-36	91*	91*	100*	91*	74*
CNc1ccc(C(=O)OCC(=O)NCc2ccc3c(c2)OCO3)cc1[N+](=O)[O-]	6	3	.	4	24	.	.	.	.	.
O=C(c1ccco1)N1CCN(C(=O)c2ccco2)CC1	.	.	.	.	4	.	.	.	.	.
COc1ccc(S(=O)(=O)N2CCOCC2)cc1NC(=O)COC(=O)c1[nH]c(C)c(C(C)=O)c1C	-8	-2	.	7	-2	.	.	.	.	.
O=C1c2ccccc2-c2nnc(-c3ccc(F)cc3)cc21	90*	99*	28	83*	42*	86*	84*	82*	44	1
CC1=NN(c2ccccc2)C(=O)C1N=Nc1ccccc1 (stereo not given)	-4	-1	-3	-8	32	.	.	.	.	.
O=C(Nc1nnc(C(F)(F)F)s1)C1COc2ccccc2O1 (stereo not given)	67*	64*	1	83*	15	81*	80*	95*	91*	85*
O=[N+]([O-])c1ccc(O)c(C=Nc2cccc3ncccc23)c1	75*	42	10	90*	2	2	2	-2	2	-1
Cc1nc(NC(=O)CSc2nccn2C)sc1C(=O)N(C)C	8	6	-28	-2	8	.	.	.	.	.

Screening data from PubChem.
